{
  "source": "ChEMBL document CHEMBL4513216",
  "about": "“Probing the Open Global Health Chemical Diversity Library for Multistage-Active Starting Points for Next-Generation Antimalarials” (ACS Infect Dis, 2020)",
  "note": "Out of some 65,000 compounds screened, about 2,100 (3.2%) showed an effect of 50% or more. The median lay at about -52%. This excerpt belongs to a sample that is enriched for strong results.",
  "data": [
    {"system": "Plasmodium falciparum", "assay": "Screen against P. falciparum Asexual Blood Stage (ABS), at 5uM", "format": "functional, Dd2", "settings": "tested at 5 uM", "units": {"INHIBITION": "%"}, "values": [
      {"smiles": "CN(C)C[C@@H]1C[C@@H]2CN(c3ncc(F)cn3)CC[C@@H]2N1C", "INHIBITION": 12.3},
      {"smiles": "O=C(c1ccc(C2CCCN2)s1)N1CCN2CCC1CC2", "note": "(configuration not stated)", "INHIBITION": -75.7},
      {"smiles": "CC(O)CN1CCC(CNCc2cccc(Cl)c2)CC1", "note": "(configuration not stated)", "INHIBITION": 87.9},
      {"smiles": "c1cc(CN2CCO[C@@H]3CNC[C@@H]32)cs1", "INHIBITION": -38.5},
      {"smiles": "O=C([C@H]1C[C@H]2OCC[C@H]2N(Cc2cccnc2)C1)N1CCCCO1", "INHIBITION": -141},
      {"smiles": "Cc1ccc(C(=O)N2C[C@H]3CNC[C@H]3C2)cn1", "INHIBITION": -104},
      {"smiles": "c1cc(CO[C@@H]2CN(Cc3ccoc3)[C@@H]3CCCO[C@@H]32)ccn1", "INHIBITION": -102},
      {"smiles": "CN1C(Cn2cccn2)C[C@@H]2CN(Cc3cccnc3)CC[C@@H]21", "note": "(some centres not stated)", "INHIBITION": 11.2},
      {"smiles": "COc1ccc(CN(Cc2ccccn2)Cc2cncn2C)cc1", "INHIBITION": 70.1},
      {"smiles": "CCc1cc(CN(Cc2cccnc2)C2CN3CCC2CC3)on1", "note": "(configuration not stated)", "INHIBITION": 3.06},
      {"smiles": "CC(=O)N1CCOCC2(CN(Cc3ccccn3)CCO2)C1", "note": "(configuration not stated)", "INHIBITION": -107},
      {"smiles": "Clc1ccccc1C1(c2ccnc(C3CC3)n2)CCNCC1", "INHIBITION": 73.5},
      {"smiles": "COc1ccc2c(ccn2CCN)c1", "INHIBITION": 26.1},
      {"smiles": "CN(C)C(=O)CN1CCCC2(CCN(c3ccc(C#N)cn3)C2)C1", "note": "(configuration not stated)", "INHIBITION": -51.1},
      {"smiles": "CC(C)CN1C(=O)C2(CCCC2)NC1c1cn(C)c(=O)n(C)c1=O", "note": "(configuration not stated)", "INHIBITION": -15.3},
      {"smiles": "CC1=N[C@@]2(CC[C@@H]3CNC[C@@H]32)C(=O)N1CC(C)C", "INHIBITION": -138},
      {"smiles": "O=S(=O)(c1cccc(Cl)c1)N1C[C@@H]2CCN[C@@H]2C1", "INHIBITION": 88.1},
      {"smiles": "C[C@H]1C[C@@H]2CCN(Cc3ccco3)C[C@H]2O1", "INHIBITION": -32},
      {"smiles": "Fc1ccc2c(C3=CCN(Cc4nnc(C5CCC5)o4)CC3)c[nH]c2c1", "INHIBITION": 83.9},
      {"smiles": "CC(C)(CNc1ccc(C#N)c(C(F)(F)F)c1)C(N)=O", "INHIBITION": -66.3},
      {"smiles": "CCn1cc(NC(=O)N2CCN(C(=O)Oc3ccccc3)CC2)cn1", "INHIBITION": -56.8},
      {"smiles": "CC(C)=CCN1C(=O)[C@@H]2CC[C@H]1CN(Cc1cccnc1N)C2", "INHIBITION": -11.1},
      {"smiles": "Cc1cc(N2CCCC(c3[nH]ncc3Cc3ccccc3)C2)nc(N)n1", "note": "(configuration not stated)", "INHIBITION": 73.6},
      {"smiles": "COCC(=O)N1C[C@@H]2OCCN(Cc3c(C)noc3C)[C@@H]2C1", "INHIBITION": -93.2},
      {"smiles": "CC1(C)CN(C(CNC2=NCCN2)c2ccc(Cl)cc2)CCO1", "note": "(configuration not stated)", "INHIBITION": 83},
      {"smiles": "Cc1ccc(N2CCO[C@H]3CN(Cc4nccs4)C[C@H]32)nn1", "INHIBITION": -168},
      {"smiles": "O=C(N1CCCO1)[C@]12COC[C@H]1CN(Cc1cccnc1)C2", "INHIBITION": -58.8},
      {"smiles": "c1ccc(COC2C[C@@H]3CN(Cc4cccnc4)C[C@@H]3C2)cc1", "note": "(some centres not stated)", "INHIBITION": -9.68},
      {"smiles": "Cc1cc(CN2C[C@@H]3CCCO[C@@H]3[C@H](Nc3ccccn3)C2)no1", "INHIBITION": -62.6},
      {"smiles": "CC1CCN(CC(=O)N(Cc2ccccc2)Cc2nccs2)C1=O", "note": "(configuration not stated)", "INHIBITION": -96.3},
      {"smiles": "COC(=O)c1ccc(C2SCC(=O)Nc3ccsc32)cc1", "note": "(configuration not stated)", "INHIBITION": -80.9},
      {"smiles": "N#Cc1ccc(NC2CCN(c3ncccn3)CC2)cc1C(F)(F)F", "INHIBITION": 5.54},
      {"smiles": "CN1CCN(Cc2cccc(C#N)c2)Cc2cccnc21", "INHIBITION": -71},
      {"smiles": "c1cnc(Nc2ccc(C3CCCCN3)cn2)cn1", "note": "(configuration not stated)", "INHIBITION": 13.6},
      {"smiles": "Cc1ccccc1CC1(CO)CCCN(c2ncncc2C(C)C)C1", "note": "(configuration not stated)", "INHIBITION": 85},
      {"smiles": "COc1ccc(CC(=O)N2CCC[C@@H](N)[C@@H]2c2ccccc2F)cc1", "INHIBITION": 80.9},
      {"smiles": "CS(=O)(=O)N1CCOCC2(CN(Cc3ccccn3)CCO2)C1", "note": "(configuration not stated)", "INHIBITION": -46.3},
      {"smiles": "Fc1ccc(CN2CCCC(c3cc4ncccc4[nH]3)C2)cc1", "note": "(configuration not stated)", "INHIBITION": 82.3},
      {"smiles": "Cc1ccc(CC(=O)N2CCN(C(C)c3ccccc3F)CC2)cn1", "note": "(configuration not stated)", "INHIBITION": -146},
      {"smiles": "Cc1nccc([C@@H]2C[C@@H]3CCN(Cc4ccco4)C[C@H]3O2)n1", "INHIBITION": -17.2},
      {"smiles": "Cc1cccc(CN2C[C@H](NS(C)(=O)=O)[C@@H]3OCCC[C@@H]32)n1", "INHIBITION": -121},
      {"smiles": "COCCN1CCN(Cc2ccncc2)[C@H]2CS(=O)(=O)C[C@H]21", "INHIBITION": -111},
      {"smiles": "Cc1cc(CNC2(c3ccccc3)CCCCC2)on1", "INHIBITION": 9.53},
      {"smiles": "CCc1ccc(CN2C[C@H](OC)[C@H]3COC[C@H]32)o1", "INHIBITION": -53},
      {"smiles": "O=C(CSc1ccccn1)N1CCN(CCO)[C@@H]2CS(=O)(=O)C[C@@H]21", "INHIBITION": -35.4},
      {"smiles": "Cc1cccc(CN2CC[C@@H]3[C@@H]2CCN3C(=O)c2ccoc2C)n1", "INHIBITION": -77.9},
      {"smiles": "CCN1C[C@@H]2[C@@H](OC)CCN(S(=O)(=O)c3cccnc3)[C@@H]2C1", "INHIBITION": -17.9},
      {"smiles": "Cc1c(CC(=O)N2CCN(CC(F)(F)F)CC2)nnn1-c1ccccc1", "INHIBITION": -74},
      {"smiles": "CC(C)(C)n1cc(C(=O)O)c(-c2ccc(F)cc2F)n1", "INHIBITION": -86.4},
      {"smiles": "CC(C)c1nccc([C@H]2C[C@@H]3CCN(Cc4ccoc4)C[C@H]3O2)n1", "INHIBITION": -81.1},
      {"smiles": "CCCN1CCN(C(=O)c2ccc(Cl)cn2)[C@H]2CS(=O)(=O)C[C@H]21", "INHIBITION": -54.2},
      {"smiles": "COCCN1CCO[C@@H]2CN(S(=O)(=O)c3cccnc3)C[C@@H]2C1", "INHIBITION": -76.3},
      {"smiles": "CCC(NCc1cccc(Cl)c1)c1ccccc1OCC(=O)NC", "note": "(configuration not stated)", "INHIBITION": 82.8},
      {"smiles": "Cc1cccc(C)c1NC(=O)CNC(C)Cc1ccsc1", "note": "(configuration not stated)", "INHIBITION": 29.6},
      {"smiles": "Cc1c(C2SCC(=O)Nc3c2cnn3C(C)(C)C)cnn1C", "note": "(configuration not stated)", "INHIBITION": -41.3},
      {"smiles": "CC(Cn1cccn1)NCC(=O)NC1CCOCC1", "note": "(configuration not stated)", "INHIBITION": -32.4},
      {"smiles": "CNC(=O)[C@H]1C[C@@H]2CN(Cc3cccnc3OC)C[C@@H]2N1C(C)C", "INHIBITION": 21.8},
      {"smiles": "C=Cc1cccc(CN2C[C@@H](CN(C)CC)[C@@H](CO)C2)c1", "INHIBITION": 87.6},
      {"smiles": "COCCN1CCCC12CCN(Cc1cccnc1OC)CC2", "INHIBITION": -66.3},
      {"smiles": "CC(C)CNC(=O)N1CCOC2(CCNCC2)C1", "INHIBITION": -53.6},
      {"smiles": "COCC1CC2(CCN(Cc3cccc(C#N)c3)CC2)CN1C(C)C", "note": "(configuration not stated)", "INHIBITION": 73.2},
      {"smiles": "COc1ncccc1CN1C[C@H]2CCN(c3ncccn3)C[C@H]2C1", "INHIBITION": -39},
      {"smiles": "CN1CCCC1CNC(=O)CCCOc1cccc(Br)c1", "note": "(configuration not stated)", "INHIBITION": 71.7},
      {"smiles": "Cc1cc(Br)cnc1NCCN1CCC(N(C)C)CC1", "INHIBITION": 89.1},
      {"smiles": "COCCN1CCO[C@H]2[C@H](OCc3cccc(C)n3)CC[C@@H]21", "INHIBITION": -74.3},
      {"smiles": "O=C(CN(C1=NCCCCC1)c1ccc(Cl)cc1)c1ccccc1", "INHIBITION": 75.5},
      {"smiles": "Cc1ccc(CNC2CC3(CCN(CCO)CC3)c3ccccc32)s1", "note": "(configuration not stated)", "INHIBITION": 85.4}
    ]}
  ]
}
